Our source for the z-score and composite z-score values is PubChem BioAssay.

Active and inactive are the calls of the source.

A short description of test [1]: compound effects on differentiated 3T3-L1 adipocyte viability – cell-based, 3T3-L1 adipocytes, calcein-AM fluorescence, 48 h, basal, profiling panel (AID 1163). Conditions: 3T3-L1 adipocytes viability, higher = more signal.
Test [2] is described as follows: compound effects on hepatocellular carcinoma cell viability – HepG2, calcein-AM fluorescence, 48 h, basal, profiling panel (AID 1164). Conditions: higher = more signal.
Test [3] in a line: compound effects on multiple myeloma cell viability – MM1S, calcein-AM fluorescence, 48 h, basal, profiling panel (AID 1165).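 Note: viability of MM1S multiple myeloma cells under basal unstimulated conditions.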 The following applies: higher = more signal.
A short description of test [4]: calcein-AM signal in unstimulated myeloma cells – cell-based, calcein-AM fluorescence, 48 h, PK04 Diversity Set, profiling panel (AID 1166).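 Note: cells grown under basal conditions without added stimulus.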 Conditions: RPMI8226 myeloma viability, higher = more signal.
The nature of test [5]: JC-1 mitochondrial signal, unstimulated HepG2 cells – cell-based, JC-1 fluorescence, 24 h, 100 nL compound, profiling panel (AID 1167). The following applies: HepG2 mitochondrial potential, higher = more signal.
Test [6] can be described thus: JC-1 mitochondrial signal, unstimulated adipocytes – cell-based, JC-1 fluorescence, 3T3-L1 adipocytes, 24 h, 100 nL compound, profiling panel (AID 1168). The following applies: JC-1 mitochondrial fluorescence, higher = more signal, called active from +8 up or from −8 down.
Test [7] in a line: JC-1 mitochondrial signal, unstimulated myeloma cells – cell-based, JC-1 fluorescence, RPMI8226, 24 h, 100 nL compound, profiling panel (AID 1169). Conditions: JC-1 mitochondrial potential fluorescence, higher = more signal.
Test [8] can be described thus: JC-1 mitochondrial signal, unstimulated MM1S myeloma – cell-based, JC-1 fluorescence, 24 h, 100 nL compound, profiling panel (AID 1170). The following applies: MM1S mitochondrial potential, higher = more signal.
A short description of test [9]: resazurin metabolic signal in A549 cells – cell-based, resazurin fluorescence, 24 h, PK04 Diversity Set, profiling panel (AID 1171). The following applies: A549 viability, higher = more signal, called active from +8 up or from −8 down. Background: Resazurin is reduced to fluorescent resorufin, in cell work by metabolically active cells.
Test [10] is described as follows: resazurin metabolic signal in HepG2 cells – cell-based, resazurin fluorescence, 24 h, PK04 Diversity Set, profiling panel (AID 1172). Conditions: HepG2 viability, higher = more signal.
Test [11] can be described thus: budding yeast growth changes without added modifier – OD600, strain BY4716, 24 h, basal condition, primary screen (AID 1173). Conditions: S. cerevisiae BY4716 growth, OD600, 24 h; higher = more signal, called active from +8 up or from −8 down.
A short description of test [12]: viability profiling in MM1S myeloma cells – cell-based, resazurin fluorescence, basal, 24 h, PK04 Diversity Set, profiling panel (AID 1174). Conditions: higher = more signal, called active from +8 up or from −8 down.
The target of test [13] is Dihydroorotate dehydrogenase (quinone), mitochondrial (Plasmodium falciparum (isolate 3D7)) (UniProt Q08210). Briefly: inhibition of P. falciparum DHODH – biochemical, C-terminal His tag, absorbance 600 nm, primary screen (AID 1175).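 Note: recombinant parasite enzyme with a five histidine tag at its C terminus.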 The following applies: PfDHODH enzyme, DCIP absorbance 600 nm; higher = more signal, called active from +8 up or from −8 down.
Chain of Dihydroorotate dehydrogenase (quinone), mitochondrial (Plasmodium falciparum (isolate 3D7)) (Q08210 whole entry, looked up): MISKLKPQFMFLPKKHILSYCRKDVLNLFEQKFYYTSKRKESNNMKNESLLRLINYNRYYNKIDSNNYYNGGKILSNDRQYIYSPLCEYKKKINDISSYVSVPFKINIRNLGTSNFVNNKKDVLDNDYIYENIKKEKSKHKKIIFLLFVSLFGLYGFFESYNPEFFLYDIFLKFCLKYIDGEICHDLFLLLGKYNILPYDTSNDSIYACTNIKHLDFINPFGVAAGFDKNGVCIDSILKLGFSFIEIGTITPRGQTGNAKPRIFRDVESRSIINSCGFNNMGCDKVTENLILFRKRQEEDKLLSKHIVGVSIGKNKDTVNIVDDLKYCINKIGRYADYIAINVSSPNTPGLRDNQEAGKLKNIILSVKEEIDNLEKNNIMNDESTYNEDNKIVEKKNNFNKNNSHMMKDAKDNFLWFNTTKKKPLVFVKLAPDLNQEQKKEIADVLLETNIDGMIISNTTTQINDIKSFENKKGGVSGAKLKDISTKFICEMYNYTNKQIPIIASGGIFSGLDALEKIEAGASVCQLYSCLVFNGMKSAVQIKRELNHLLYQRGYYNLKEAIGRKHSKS
A short description of test [14]: growth modulation of vineyard yeast isolate – strain RM11-1a, OD600, basal, 24 h, primary screen (AID 1177).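 Note: cultures grown under basal conditions with no added stressor.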 The following applies: S. cerevisiae RM11-1a growth, OD600, 24 h; higher = more signal, called active from +8 up or from −8 down.
Test [15] can be described thus: growth of efflux-deficient E. coli DRC39 – strain DRC39, OD650, 24 h, E. coli filamentation inducers, primary screen (AID 1178).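 Note: growth measured as culture turbidity by optical density at 650 nm.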 The following applies: E. coli DRC39 acrAB, higher = more signal, called active from +8 up or from −8 down.
Test [16] is described as follows: growth of efflux-deficient E. coli DRC39 – strain DRC39, OD650, 48 h, E. coli filamentation inducers, primary screen (AID 1179).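 Note: screen aims at cell division blockers that make cells filament.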 The following applies: E. coli DRC39 delta-acrAB growth, higher = more signal, called active from +8 up or from −8 down.
The nature of test [17]: viability profiling in RPMI8226 myeloma cells – cell-based, resazurin fluorescence, basal, 24 h, PK04 Diversity Set, profiling panel (AID 1180).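 Note: RPMI8826 multiple myeloma cell line at 5000 cells per well.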 The following applies: higher = more signal.
The target of test [18] is E3 ubiquitin-protein ligase XIAP (Homo sapiens) (UniProt P98170). In words: small molecules binding XIAP protein – biophysical, small-molecule microarray, fluorescence 635 nm, primary screen (AID 1181).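 Note: score merges 667 nm emission and signal to noise over triplicate slides.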 Conditions: higher = more signal.
Chain of E3 ubiquitin-protein ligase XIAP (Homo sapiens) (P98170 whole entry, looked up, the tested form may be a part): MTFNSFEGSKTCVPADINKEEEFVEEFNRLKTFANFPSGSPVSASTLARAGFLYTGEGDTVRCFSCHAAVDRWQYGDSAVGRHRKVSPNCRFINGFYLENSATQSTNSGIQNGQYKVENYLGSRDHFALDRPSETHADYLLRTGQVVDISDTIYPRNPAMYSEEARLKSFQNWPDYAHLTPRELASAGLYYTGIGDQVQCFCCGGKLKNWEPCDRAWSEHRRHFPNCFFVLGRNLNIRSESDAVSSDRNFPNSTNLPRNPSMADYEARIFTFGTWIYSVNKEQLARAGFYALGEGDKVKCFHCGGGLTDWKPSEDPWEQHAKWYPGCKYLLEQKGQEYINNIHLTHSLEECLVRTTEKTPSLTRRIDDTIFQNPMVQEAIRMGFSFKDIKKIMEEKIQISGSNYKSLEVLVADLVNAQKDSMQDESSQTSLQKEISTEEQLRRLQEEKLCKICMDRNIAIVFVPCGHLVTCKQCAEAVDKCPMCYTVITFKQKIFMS
Test [19] concerns XIP peptide (Xip251-270) binding. In words: XIP fragment 251-270 binding compounds – biochemical, small-molecule microarray, fluorescence 635/667 nm, 0.1 µg/mL protein, primary screen (AID 1182). Conditions: fluorescent protein binding, 635 nm, higher = more signal, called active from +8 up or from −8 down.
The next test has as its system XIP peptide (Xip251-270). In words: compounds binding XIP fragment 251-270 – biochemical, small-molecule microarray, fluorescence 635/667 nm, 0.5 µg/mL protein, primary screen (AID 1183). Conditions: fluorescence 635 nm, higher = more signal.

Consider `COc1ccc([Si](C)(C)[C@@H]2[C@@H](CC(=O)N3CCC[C@H]3CO)O[C@]3(C(=O)N(Cc4ccc(I)cc4)c4ccccc43)[C@H]2C)cc1`, for which the z-score in test [1] is 2.59; in test [2], -2.95; in test [3], -2.58; in test [4] it was -4.35; in [5], 2.47; in [6], 1.67 (inactive). Besides, the z-score in [7] was -1.04; in test [8], -0.818; in test [9], -2.59 (inactive); in [10] it was -1.37; in [11], -1.91 (inactive); in test [12] it was -2.56 (inactive). Besides, the z-score in [14] is -0.289 (inactive); in test [15], 1.66 (inactive); in test [16], 0.78 (inactive); in test [17], -2.59. The composite z-score in test [13] was 0.413 (inactive); in [18], 0.0368; in test [19], 0.564 (inactive); in the test on XIP peptide (Xip251-270), 0.534.

For `COc1ccc(C(=O)Nc2cccc(CN3C(=O)[C@@]4(O[C@@H](CCO)[C@H]([Si](C)(C)c5ccc(OC)cc5)[C@H]4C)c4ccccc43)c2)cc1`, the z-score in test [1] is -0.301; in test [2] it was -4.74; in test [3] it was -2.7; in [4], -4.46; in test [5], -1.97; in [6], 2.77 (inactive). Further, the z-score in test [7] was -0.972; in test [8], -2.36; in [9], -5.62 (inactive); in [10] it was -6.42; in test [11], -3.58 (inactive); in [12], -9.06 (active). In addition, the z-score in [14] was 2.06 (inactive); in test [15], 2.75 (inactive); in test [16] it was 1.55 (inactive); in test [17], -6.22. The composite z-score was -0.873 (inactive) in test [13], 0.0049 in test [18], 0.11 (inactive) in test [19] and 0.115 in the test on XIP peptide (Xip251-270).

As to `[N-]=[N+]=NCc1ccccc1C[C@@]1(C(=O)O)N=C(c2ccc(OCCCO)cc2)O[C@@H]1c1ccccc1`, the z-score in test [1] is 0.298; in [2], -0.187; in test [3], -0.139; in [4] it was 0.0527; in [5], -0.586; in test [6] it was 0.493 (inactive). Moreover, the z-score in [7] was -0.497; in test [8] it was 0.394; in [9] it was 0.946 (inactive); in test [10] it was 0.458; in [11] it was -3.34 (inactive); in test [12], 0.954 (inactive). Besides, the z-score is -1.01 (inactive) in [14], 2.63 (inactive) in [15], 1.26 (inactive) in test [16] and 0.903 in test [17]. The composite z-score in [13] was 0.0567 (inactive); in test [18], 0.188; in test [19] it was 1.35 (inactive); in the test with XIP peptide (Xip251-270) it was 0.687.

On to `O=C1O[C@H](c2ccccc2)[C@H](c2ccccc2)N2[C@H]1[C@@H](C(=O)Nc1nc3ccccc3s1)[C@]1(C(=O)Nc3ccc(C#CCCO)cc31)[C@H]2c1ccccc1OCCO`, for which the z-score in test [1] is 1.87; in test [2], 0.383; in test [3], -1; in [4], -0.198; in test [5] it was -2.75; in [6] it was 1.18 (inactive). Moreover, the z-score is -0.8 in [7]; -1.16 in [8]; 0.411 (inactive) in test [9]; 0.253 in test [10]; 0.243 (inactive) in test [11]; 0.228 (inactive) in test [12]. In addition, the z-score in test [14] was 1.07 (inactive); in test [15] it was 0.381 (inactive); in [16], 0.391 (inactive); in test [17], -0.914. Moreover, the composite z-score in [13] was -0.244 (inactive); in test [18], 0.15; in test [19], 1.52 (inactive); in the test with XIP peptide (Xip251-270), 0.732.

As for `CCCCC(=C=CC[C@@H](O)c1ccc(OCCO)cc1)C[C@@H](O)c1cc(Cl)cc(Cl)c1O`, the z-score in [1] was 1.37; in test [2], 0.652; in test [3], -3.38; in [4], -3.4; in [5], -0.376; in test [6], 1.43 (inactive). For the same molecule, the z-score in [7] was -0.0474; in test [8] it was 0.781; in test [9], 2.58 (inactive); in [10] it was 2.12; in test [11], -5.94 (inactive); in test [12], 0.199 (inactive). In addition, the z-score is -3.1 (inactive) in test [14], 3.34 (inactive) in test [15], 2.27 (inactive) in [16] and 0.285 in test [17]. Moreover, the composite z-score in test [13] was -2.43 (inactive); in test [18] it was 0.0394; in [19] it was 0.925 (inactive); with XIP peptide (Xip251-270) it was 0.365.

With `C=CC[C@@H](OC(=O)Nc1ccc(SC)cc1)c1ccc(OCCO)cc1`, the z-score in [1] is 0.344; in [2], -0.0505; in test [3], -0.2; in [4] it was 0.0111; in [5] it was -2.22; in [6] it was 0.812 (inactive). The z-score is 0.561 in [7]; -0.774 in test [8]; 0.364 (inactive) in test [9]; 0.537 in test [10]; -5.16 (inactive) in [11]; 0.822 (inactive) in [12]. Besides, the z-score was -0.0086 (inactive) in [14], 1.28 (inactive) in test [15], 0.899 (inactive) in test [16] and 0.301 in [17]. Moreover, the composite z-score is -1.13 (inactive) in [13], -0.0773 in [18], 1.08 (inactive) in test [19] and -0.689 in the test with XIP peptide (Xip251-270).

`CC(C)CCC[C@@H](C)[C@H]1CC[C@@]2(C)C3=C(CC[C@]12C)[C@@]1(C)CC[C@H](OC(=O)CCl)C(C)(C)C1CC3` (stereo not given in full): the z-score in [1] is 0.155; in [2], 1.17; in test [3] it was 0.405; in test [4] it was 0.895; in test [5] it was 1.58; in test [6], -0.207 (inactive). Also, the z-score in test [7] was -0.493; in [8] it was 1.07; in test [9], 0.96 (inactive); in [10], 1.16; in [11], -0.795 (inactive); in test [12], 0.33 (inactive). In addition, the z-score in test [14] is -0.249 (inactive); in test [15] it was 2.93 (inactive); in test [16], 1.59 (inactive); in test [17], 0.444. In addition, the composite z-score is 0.141 (inactive) in test [13], 0.106 in test [18], 0.133 (inactive) in test [19] and 0.174 in the test on XIP peptide (Xip251-270).

Take `C=C(COC)C(=O)CC[C@H](OC(=O)c1cccnc1)c1cccc(OCCO)c1`: the z-score in test [1] is 1.13; in [2], -1.38; in test [3], -3.32; in test [4], -0.941; in test [5], 0.872; in test [6], 0.984 (inactive). For the same molecule, the z-score is -0.169 in [7]; -0.615 in test [8]; 0.633 (inactive) in test [9]; 0.282 in test [10]; -0.221 (inactive) in [11]; 0.839 (inactive) in test [12]. The z-score was 1.61 (inactive) in test [14], 1.09 (inactive) in test [15], 0.757 (inactive) in test [16] and -0.581 in [17]. The composite z-score in [13] was -0.236 (inactive); in test [18] it was 0.0792; in test [19], 0.804 (inactive); in the test with XIP peptide (Xip251-270) it was -0.661.
